Compound activity from PubChem BioAssay.
A selection: hits, their analogues and other compounds. The true share with any hit is near 7.5%.
NPC1 promoter act = qHTS Assay for NPC1 Promoter Activators. Huh7 NPC1 promoter luciferase reporter, 24 h. Potency, µM (titrated, usually from 9.22 µM), actives largely listed as activators. hit rate 2.4% among 320,000; note: nearly all actives have a fitted effect of over 60% in size
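Cells: Huh7 expressing luciferase under the NPC1 promoter, 1500/well. Seeded 2 h, compound added, incubated 24 h at 37 °C. Luciferase reagent, 10 min ambient, then luminescence.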
SMN2 splice up = qHTS Assay for Enhancers of SMN2 Splice Variant Expression. HEK293 SMN2-luciferase splicing reporter, luminescence, 30-36 h. Potency, µM (series often up to 46.1 µM), most hits filed as activators. hit rate 2.8% among 210,000; note: nearly all actives have a fitted effect of over 55% in size
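qHTS luciferase splicing reporter: luminescence rises when SMN2 exon 7 is included in transfected HEK293 cells. Compound exposure lasted 30-36 h at 37C, with 4.5 mM final sodium butyrate as control, followed by a ONE-Glo read.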
Rab9 promoter act = qHTS Assay for Rab9 Promoter Activators; Huh7 Rab9 promoter-luciferase reporter, luminescence, 24 h; Potency, µM (top dose mostly 9.22 µM), actives largely listed as activators; hit rate 2.8% among 320,000; AID 485297, 2010; note: nearly all actives have a fitted effect of over 60% in size
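Huh7 cells stably carrying a Rab9 promoter-luciferase reporter, 1500 cells per well in OP-MEM I with 10% FBS, treated with compound 24 hours at 37C. Luciferase activity read by luminescence after 10 minutes with Amplite reagent.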
ELG1 genotox = qHTS screen for small molecules that induce genotoxicity in human embryonic kidney (HEK293T) cells expressing luciferase-tagged ELG1. HEK293T ELG1-luciferase reporter, luminescence, 16 h. Potency, µM (doses to about 46 µM), most hits filed as activators. hit rate 1.3% among 330,000; note: nearly all actives have a fitted effect of over 60% in size
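Screening used a luciferase reporter fused to human ELG1 in HEK293T cells. Luminescence was read on a CCD plate imager after 16 hr exposure and 30 min ONE-Glo incubation.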
KinaseGlo FLuc = Counterscreen for Luciferase (Kinase-Glo TM) Inhibition | Luciferin 4-monooxygenase (Photuris pensylvanica), Q27757 | Kinase-Glo luciferase, ATP luminescence, 8 min | Potency, µM (titrated, usually from 38.3 µM), actives largely listed as inhibitors | hit rate 0.28% among 200,000; note: nearly all actives have a fitted effect of over 60% in size
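Inhibition of Kinase-Glo luciferase light generation was assessed at 10 uM ATP in pH 7.2 imidazole buffer, with luminescence measured after eight minutes at ambient temperature.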
FLuc counter = qHTS profiling assay for firefly luciferase inhibitor/activator using purifed enzyme and Km concentrations of substrates (counterscreen for miR-21 project). purified FLuc, Km substrates, luminescence inhibition. Potency, µM (titrated, usually from 57.5 µM), usual class: inhibitors. hit rate 6.9% among 360,000. AID 588342, 2011; note: nearly all actives have a fitted effect of over 55% in size
Target sequence (P08659 whole entry, looked up): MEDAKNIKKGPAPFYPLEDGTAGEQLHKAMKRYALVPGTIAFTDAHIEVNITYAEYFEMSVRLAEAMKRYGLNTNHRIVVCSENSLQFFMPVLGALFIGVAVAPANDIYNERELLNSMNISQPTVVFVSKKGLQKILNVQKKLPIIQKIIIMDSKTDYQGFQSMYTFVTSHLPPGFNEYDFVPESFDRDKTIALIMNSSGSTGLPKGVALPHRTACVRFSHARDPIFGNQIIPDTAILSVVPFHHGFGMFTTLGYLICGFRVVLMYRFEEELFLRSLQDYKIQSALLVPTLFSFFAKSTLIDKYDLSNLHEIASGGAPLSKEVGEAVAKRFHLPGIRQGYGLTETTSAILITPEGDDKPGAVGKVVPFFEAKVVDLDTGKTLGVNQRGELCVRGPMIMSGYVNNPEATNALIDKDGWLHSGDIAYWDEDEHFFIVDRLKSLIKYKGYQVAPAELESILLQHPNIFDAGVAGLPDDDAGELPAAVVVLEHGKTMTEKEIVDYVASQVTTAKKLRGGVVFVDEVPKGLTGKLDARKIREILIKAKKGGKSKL
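Biochemical qHTS of compounds, final roughly 60 µM downward over six points, against 10 nM purified firefly luciferase using Km concentrations of substrates (10 uM D-luciferin, 10 uM ATP) in Tris acetate pH 7.5 buffer; luminescence output.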
Each line names hits and unclear results; the compound was inactive in the other large screens. Calls come from the whole dose curve; as a rule, active = well fitted curve in the direction sought with a large enough effect; inconclusive = small, poorly fitted or top-dose-only effect, or another doubt; inactive = no such curve, though single readings can be large; an effect the other way counts as inactive or inconclusive.

O=C(O)c1cc(-c2ccc(/C=C3\NC(=O)N(c4ccccc4)C3=O)o2)ccc1Cl	FLuc counter inconclusive (no result: SMN2 splice up, KinaseGlo FLuc)
O=C(Nc1nnc(-c2ccccc2Cl)s1)c1ccccc1F	NPC1 promoter act 3.16µM, Rab9 promoter act 3.98µM, ELG1 genotox inconclusive (no result: SMN2 splice up, KinaseGlo FLuc)
O=C(NNC1CC(=O)N(c2ccccc2)C1=O)c1ccco1 (configuration not stated)	none
NC(=O)C1CC(=O)N(c2ccc(OCC(=O)Nc3ccc(F)cc3)cc2)C1 (configuration not stated)	none (no result: SMN2 splice up, KinaseGlo FLuc)
Cc1cccc(Nc2nn3c(=O)c4ccccc4nc3s2)c1	NPC1 promoter act 4µM, SMN2 splice up 7.9µM, Rab9 promoter act inconclusive, FLuc counter inconclusive
O=S(=O)(NCC1CCC(NS(=O)(=O)c2c(F)cccc2F)CC1)c1ccc2c(c1)OCCO2 (configuration not stated)	none (no result: SMN2 splice up, KinaseGlo FLuc)
CCN(CC(=O)NC1CCS(=O)(=O)C1)S(=O)(=O)c1ccc(Br)cc1 (configuration not stated)	none (no result: NPC1 promoter act, SMN2 splice up, Rab9 promoter act, KinaseGlo FLuc, FLuc counter)
COc1cc(/C=C/c2nc(C#N)c(NC(C)c3ccccc3)o2)cc(OC)c1OC (configuration not stated)	SMN2 splice up inconclusive (no result: NPC1 promoter act, Rab9 promoter act, ELG1 genotox, KinaseGlo FLuc)
Cc1ccc(C(=O)Nc2ncc(C)s2)s1	NPC1 promoter act 0.447µM, Rab9 promoter act inconclusive, ELG1 genotox inconclusive, FLuc counter 0.849µM (no result: SMN2 splice up, KinaseGlo FLuc)
COc1ccc(OC)c(CNC(=O)Cc2ccc(NC(=O)N3CCSc4ncccc43)cc2)c1	none (no result: NPC1 promoter act, SMN2 splice up, Rab9 promoter act, ELG1 genotox, KinaseGlo FLuc)
N/C(=N\OC(=O)c1ccc([N+](=O)[O-])cc1Cl)c1ccccn1	NPC1 promoter act inconclusive, Rab9 promoter act 0.32µM, ELG1 genotox 0.33µM, FLuc counter 0.12µM (no result: SMN2 splice up, KinaseGlo FLuc)
O=S(=O)(NC1CCCCC1N1CCN(c2ccc(F)cc2)CC1)c1ccccc1 (configuration not stated)	none (no result: SMN2 splice up, KinaseGlo FLuc)
O=C(Cn1c(=O)n(-c2ccccc2)c(=O)c2ccc(C(=O)NCc3ccc4c(c3)OCO4)cc21)Nc1ccc(Br)cc1F	none (no result: NPC1 promoter act, Rab9 promoter act, ELG1 genotox, KinaseGlo FLuc)
Cc1ccc(C(=O)c2oc3nc(C)cc(C)c3c2N)cc1	FLuc counter 13.5µM
COc1cccc(Nc2nc(-c3ccc4c(c3)OCCO4)cs2)c1	NPC1 promoter act inconclusive, SMN2 splice up 14.1µM, Rab9 promoter act 3.16µM, ELG1 genotox inconclusive, FLuc counter 3.38µM
Cc1cccc(/C(N)=N/OC(=O)c2cccnc2)c1	NPC1 promoter act inconclusive, Rab9 promoter act 4µM, ELG1 genotox inconclusive, FLuc counter 9.5µM (no result: SMN2 splice up)
COc1ccc2c(c1OC)C(=O)N1N=C(c3ccc(Cl)cc3)CC21 (configuration not stated)	FLuc counter inconclusive
COc1cccc(Nc2nc(N)nc(-c3oc4ccccc4c3C)n2)c1	SMN2 splice up inconclusive, FLuc counter 19µM
O=C(NCc1ccco1)c1ccc2ccccc2c1	NPC1 promoter act inconclusive, Rab9 promoter act inconclusive, FLuc counter 13µM
COc1ccc(-c2nc3sc(CCNC(=O)c4ccc(Br)o4)c(C)n3n2)cc1	FLuc counter 11µM (no result: NPC1 promoter act, SMN2 splice up, Rab9 promoter act, ELG1 genotox, KinaseGlo FLuc)
CN1CCc2c(sc(/N=C/c3c[nH]c4ccccc34)c2C#N)C1	Rab9 promoter act 2.82µM, ELG1 genotox inconclusive, FLuc counter 1.35µM (no result: SMN2 splice up, KinaseGlo FLuc)
O=C(Nc1ccon1)c1sc2cc(F)ccc2c1Cl	NPC1 promoter act 3.2µM, SMN2 splice up 22µM, Rab9 promoter act 2.5µM, ELG1 genotox inconclusive, FLuc counter inconclusive
CCCSc1ncnc2c1oc1ccccc12	FLuc counter 15µM
COc1cc(NC(=O)NC(C)c2c(-n3cccc3)sc3c2CCN(C)C3)cc(OC)c1 (configuration not stated)	none (no result: NPC1 promoter act, SMN2 splice up, Rab9 promoter act, ELG1 genotox, KinaseGlo FLuc)
CC(/C=C/c1ccc(N(C)C)cc1)=N/N=C1/NC(=O)CC(C(=O)Nc2ccc(Cl)cc2)S1 (configuration not stated)	SMN2 splice up inconclusive, FLuc counter 7.6µM
Cc1ccc(Nc2nc(N)nc(-c3oc4ccccc4c3C)n2)cc1	NPC1 promoter act inconclusive, SMN2 splice up 13µM, ELG1 genotox 9.2µM, FLuc counter 7.6µM
CCCOc1ccc(C2C(=O)N(C3CCC(C)CC3)CC(=O)N2CCc2ccccc2)cc1OC (configuration not stated)	none (no result: NPC1 promoter act, SMN2 splice up, Rab9 promoter act, ELG1 genotox, KinaseGlo FLuc)
CCOC(=O)c1n[nH]c2ccccc12	none
CC(C)(C)c1ccc(/C=N/N2C(=O)CSC2=S)cc1	FLuc counter 17µM (no result: SMN2 splice up, KinaseGlo FLuc)
O=C(N=C1SCC(=O)N1c1ccccc1Cl)c1ccco1	NPC1 promoter act inconclusive, Rab9 promoter act inconclusive, ELG1 genotox inconclusive, FLuc counter inconclusive
COc1ccc(NC(=O)CN2C(=O)NC3(CCCc4ccccc43)C2=O)c(OC)c1 (configuration not stated)	none (no result: NPC1 promoter act, SMN2 splice up, Rab9 promoter act, KinaseGlo FLuc, FLuc counter)
